# An excerpt weighted towards active compounds, which were near 21% of everything screened.
# Pf growth 48h – P. falciparum growth inhibition at 48 hours (one generation) | P. falciparum luciferase growth in erythrocytes, 48 h | Potency, µM (top dose mostly 28.7 µM), usual class: inhibitors | hit rate 5.9% among 310,000; active means well fitted inhibition curve with a large enough effect; inconclusive means small, poorly fitted or top-dose-only effect, or another doubt; inactive means no such curve, though single readings can be large or run the other way
#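 Parasite viability was followed by luminescence of a genomically integrated firefly luciferase. Cultures held 0.1% parasitemia at 2% hematocrit (final), incubated under 5% CO2 at 37 C.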
# CHX counter – counter-screen for Shiga toxin inhibitors: cycloheximide protein synthesis inhibition | cell reporter, cycloheximide protein synthesis inhibition counterscreen | max response, % | hit rate 12% among 300,000; in the data active means max response mostly above about 13%, no sharp cut-off; inactive means mostly below about 14%; further: read at 38.3 µM for the half of the compounds with a filed dose
# Shiga toxin inh – inhibitors of Shiga toxin in Vero cells; Vero cells, Shiga toxin protein synthesis inhibition reporter; hit rate 9.2% among 290,000; inhibition, % at 38.7 µM; in the data active means inhibition mostly above about 28%, no sharp cut-off; inactive means mostly below about 43%
# SARS PLP yeast – inhibitors of SARS-CoV papain-like protease in yeast | Potency, µM (series often up to 32.9 µM), most hits filed as activators | S. cerevisiae expressing SARS-CoV PLpro, growth rescue | hit rate 0.19% among 330,000; further: nearly all actives have a fitted effect of over 55% in size
# NS1 function inh – inhibitors of influenza NS1 protein function. Potency, µM (top dose mostly 46.1 µM). hit rate 0.4% among 270,000. AID 2326; further: actives are rising curves; nearly all actives have a fitted effect of over 50% in size
#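 Compounds were scored for reversing the slow growth caused by influenza A NS1 in S. cerevisiae, measured by optical density at 600 nm. Assay medium contained 2% galactose at pH 6.0; NS1-free yeast of the same strain were the positive control.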
# Pf growth 96h – inhibits malaria parasite growth, 96 h; P. falciparum luciferase reporter growth, 96 h; Potency, µM (doses to about 28.7 µM), actives largely listed as inhibitors; hit rate 6.9% among 320,000; AID 504834; active means well fitted inhibition curve with a large enough effect; inconclusive means small, poorly fitted or top-dose-only effect, or another doubt; inactive means no such curve, though single readings can be large or run the other way
#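 Plates of compound plus infected erythrocytes (2% hematocrit, 0.05% parasitemia final) incubate 96 hours, 37 C, 5% CO2. Detection reagent added; reduced luminescence from the parasites' luciferase reporter flags inhibition.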
# Hits are given with their value; i = inactive; ? = inconclusive; nt = no result given; [ ] = dose if it differs, or a comment. Unless noted, the call rests on the fitted dose curve.
SMILES,Pf growth 48h,CHX counter,Shiga toxin inh,SARS PLP yeast,NS1 function inh,Pf growth 96h
COc1ccc(-c2cc(C(F)(F)F)n3nc(C(=O)Nc4c(C)n(C)n(-c5ccccc5)c4=O)cc3n2)cc1,i,i,i,i,i,i
COc1ccc(CCNC(=O)Cn2cnc3ccccc3c2=O)cc1OC,i,i,i,i,i,i
CC(=O)Nc1ccc(Cc2ccncc2)cc1,i,i,i,i,i,i
CC(C)c1ccc2oc(=O)cc(CN3CCN(c4ccc(F)cc4)CC3)c2c1,13.1µM,i,i,?,i,nt
CCOC(=O)c1nn2c(C(F)(F)F)cc(-c3ccc(OC)cc3)nc2c1Br,i,i,i,i,?,?
O=C(Nc1ccc(F)cc1)Nc1ccc2c(c1)CCC2,i,49,68,i,i,i
Cc1ccccc1C1CC(c2cccs2)Nc2nnnn21 (stereo not given),i,i,i,i,i,i[5.75 µM]
COc1ccc(C(C)(C)C)cc1NC(=O)CCCN1C(=O)CN(C)C1=O,i,nt,nt,i,nt,i
FC(F)(F)Oc1ccc(Nc2nc(N3CCOCC3)nc(N3CCOCC3)n2)cc1,?,i,i,i,i,11.7µM
COc1ccc(C([O-])=Nc2ccc[n+](-c3nc4ccccc4nc3NS(=O)(=O)c3ccccc3)c2)cc1,2.6µM,i,i,i,i,13µM
O=C(c1ccc(C#CC2(O)CCCCC2)cc1)N1CCN(Cc2ccccc2)CC1,?,i,i,i,i,10µM
O=C(COC(=O)c1cc(S(=O)(=O)N2CCOCC2)c(Cl)cc1Cl)c1ccc[nH]1,i,nt,nt,i,nt,i
O=C(CN1C(=O)COc2ccc(S(=O)(=O)N3CCCCC3)cc21)NCc1ccccc1Cl,i,i,i,i,i,?
Cc1ccc(S(=O)(=O)n2c([N+](=O)[O-])cnc2C)c(C)c1C,i,i,i,i,i,?
O=C(c1ccccc1)C1NC1c1ccccc1 (stereo not given),i,61.0,46.5,i,i,i
CN(C)c1cccc(NC(=O)CCc2ccccc2)c1,i,18,68,i,i,nt
COc1ccc(CNC(=O)CSC(=S)N2CCCC2)cc1,i,nt,nt,i,nt,i
COc1cccc(C(=O)Nc2nnc(-c3cccs3)s2)c1,nt,24,89,i,i,?
CC1CC=CC2C1C(=O)N(Cc1ccccc1)C2c1ccc(/C=C/c2ccccc2)cc1F (stereo not given),nt,i,i,nt,nt,nt
CCn1cc(CN2CCC(C(=O)Nc3cccc(-c4cccc(OC)c4)c3)CC2)cn1,i,i,i,i,i,i
CC(C)(O[C@@H]1O[C@H](CO)[C@@H](O)[C@H](O)[C@H]1O)[C@H]1Cc2cc3ccc(=O)oc3cc2O1,i,i,i,i,i,i
CC(C)C[C@@H]1NC(=O)[C@H](Cc2ccccc2)N(C)C(=O)[C@H](C)NC(=O)c2ccccc2NC(=O)[C@H](Cc2ccc(O)cc2)N(C)C1=O,3.7µM,i,i,i,i,?
CCn1c(C(=O)O)c(CC(=O)Nc2ccccc2OC)c2ccccc21,i,i,i,i,i,?
O=C(NCCO)C1COc2ccccc2O1 (stereo not given),i,i,i,i,nt,i
CCOC(=O)[C@@H]1[C@H]2COc3cc(OC)ccc3[C@H]2N2C(=O)N(c3cccc(Cl)c3)C(=O)[C@@]12C,10µM,i,i,i,i,?
SMILES,Pf growth 48h,CHX counter,Shiga toxin inh,SARS PLP yeast,NS1 function inh,Pf growth 96h
CCOC(=O)C1=C(C)Nc2ccccc2N/C1=N\S(=O)(=O)c1cc(C(=O)O)ccc1Cl,i,nt,nt,i,nt,?
OCC[C@@H]1C[C@@H](O)[C@H](O)[C@@]2(CCc3ccccc3CO2)O1,i,i,i,i,i,?
COc1ccccc1N1CCN(S(=O)(=O)c2cc3[nH]c(=O)c(=O)[nH]c3cc2C)CC1,9.28µM,i,i,i,i,?
CC(=O)c1ccc(-c2cc([C@H]3[C@H]4C=CC[C@@H](C)[C@@H]4C(=O)N3Cc3ccccc3)ccc2F)cc1,12µM,i,i,i,i,?
O=C(NC1CC1)C1CCN(C2CCN(C(=O)Cc3ccc4c(c3)OCO4)CC2)CC1,i,i,i,i,i,11.7µM
COc1ccc(-c2ccc(F)cc2)cc1[C@H]1[C@H]2C=CC[C@@H](C)[C@@H]2C(=O)N1Cc1ccccc1,12µM,i,i,i,i,?
COc1c2ccoc2cc2oc(=O)ccc12,nt,nt,nt,i,nt,nt
Cc1nn(-c2ccccc2)c(Cl)c1/C=N/Nc1nc2ccccc2[nH]1,0.738µM,38.8,146.3,i,i,0.738µM
N/C(=N\OC(=O)Cc1ccccc1)c1cccnc1,i,21,i,i,i,i
CCN(CC)C(=O)C1CCN(Cc2ccc(OCc3ccccc3)c(OC)c2)CC1,?,i,i,i,i,i
O=C(NC(=S)N1CCOCC1)c1cn(-c2ccccc2)nc1-c1ccccc1,?,nt,nt,i,nt,i
Cc1cc(Nc2ccc3c(c2)OCCO3)c2cc(Cl)ccc2n1,7.38µM,68.4,78.7,i,i,i
CC(=O)Nc1ccc(/C=C2\CCc3ccccc3C2=O)cc1,i,i,i,i,i,i
O=[N+]([O-])c1cnn(-c2nc(-c3ccco3)cc(C(F)(F)F)n2)c1,i,i,i,i,nt,11.7µM
Cc1ccc(C)c(NS(=O)(=O)c2ccc(OCC(=O)NCC3CCCO3)cc2)c1 (stereo not given),i,i,i,i,nt,i
O=[N+]([O-])c1cccnc1S(=O)(=O)c1ccccc1,?,i,i,i,i,10µM
COc1ccc(NC(=O)CSc2nc3[nH]ncc3c(=O)[nH]2)c(OC)c1,i,nt,nt,nt,nt,i
Cc1cc(C)cc(NC(=O)N2CCc3ccccc3C2)c1,i,36,75,i,i,i
Cc1ccc(C(=O)NC2CCN(CCCC(=O)c3ccc(F)cc3)CC2)cc1,10.4µM,i,i,i,i,?
O=C(CCN1C(=O)CSc2ccccc21)Nc1ccc(OC(F)(F)F)cc1,i,nt,nt,i,nt,i
O=C(CSc1nccn1-c1ncc(C(F)(F)F)cc1Cl)c1ccc(Br)cc1,i,30.6,i,i,i,i
CC(=O)c1cccc(NC(=O)c2cc(-c3ccncc3)nc3ccccc23)c1,11.7µM,nt,nt,i,nt,?
CCOC(=O)c1sc(-c2ccccc2)nc1C,i,34,i,i,i,?
N[C@H](C(=O)O)[C@@H](O)c1cnc[nH]1,nt,nt,nt,nt,i,nt
COc1ccc(S(=O)(=O)N2CCC(C(=O)Nc3ccccc3N3CCCC3)CC2)cc1OC,?,i,i,i,i,11.7µM
SMILES,Pf growth 48h,CHX counter,Shiga toxin inh,SARS PLP yeast,NS1 function inh,Pf growth 96h
O=C1CCC(=O)N1OCCCOc1ccccc1,nt,i,i,i,i,i
Cc1ccc(C(=O)N(C)Cc2ccccc2)cc1S(=O)(=O)N1CCOCC1,i,i,i,i,i,i
Cc1cc(N2C(=O)C(O)=C(C(=O)c3cc4ccccc4o3)C2c2cccc(Cl)c2)no1 (stereo not given),i,i,i,i,i,?
O=C(N/C(=C\c1ccco1)C(=O)N1CCCC1)c1ccccc1,i,i,i,i,i,i
CCc1cc(-c2n[nH]c(C)c2-c2nc3ccccc3n2C)c(O)cc1O,?,i,i,i,i,13µM
Cc1ccc(NC(=O)[C@@H](C)NC(=O)[C@@H]2Cc3ccccc3CN2)cc1,i,24,i,i,i,i
COc1ccc2ccc3c(c2c1)N=C[C@]1(O3)N(C)c2ccccc2C1(C)C,?,i,i,i,i,6.6µM
O=C(C[C@H]1C/C=C\CC[C@H](Cc2ccc(F)cc2)C(=O)O[C@H](c2ccccc2)CNC1=O)N[C@H](CO)Cc1ccccc1,nt,nt,nt,i,nt,nt
Cc1nn(-c2nc3ccccc3s2)c(C)c1Oc1ccccc1O,i,31.9,71.9,i,i,i
Cc1cc(/C=C2/C(=O)N(C)C(=S)N2C)c(C)n1C1CC1,?,14.5,i,i,i,?

# From PubChem
